Among the data in publication PMC7862700, “An all-to-all approach to the identification of sequence-specific readers for epigenetic DNA modifications on cytosine” are binding signal values, retold here.

Common to all, as to assay: DAPPL (digital affinity profiling via proximity ligation, sequencing); 10 mM Tris-HCl pH 7.5, 50 mM NaCl, 1 mM DTT, 4% glycerol, room temperature, 30 min; GST-TFs on glutathione beads, 16-mer random dsDNA library, 0.1% formaldehyde crosslink after washing; high values mean tight binding
One assay concerns the target T1, FEV (Homo sapiens, UniProt Q99581 1-238).
T1 sequence: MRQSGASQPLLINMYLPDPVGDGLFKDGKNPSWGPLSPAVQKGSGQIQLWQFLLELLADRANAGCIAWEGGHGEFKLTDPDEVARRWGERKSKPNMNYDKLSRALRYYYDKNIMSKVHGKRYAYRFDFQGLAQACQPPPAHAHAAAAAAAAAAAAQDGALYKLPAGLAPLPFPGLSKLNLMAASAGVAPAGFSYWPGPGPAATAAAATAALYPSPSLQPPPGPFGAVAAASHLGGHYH
As to conditions: protein: recombinant; tags: N-terminal GST; dsDNA, one strand shown. In a few lines:
(§1)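 Beads coated with glutathione captured GST-fused human transcription factors that had been expressed in yeast, and the factors were then given DNA barcodes and pooled with a tag-only sample. The pools were incubated with 200 nmole of a random double-stranded 16-mer DNA library in Tris/NaCl/DTT/glycerol buffer for 30 min at room temperature, washed, crosslinked with 0.1% formaldehyde and proximity-ligated with BsaI/T4 ligase at 37 °C for 1 h. PCR amplification and Illumina NextSeq500 sequencing came last. Binding signal is each hexamer's read frequency for a factor divided by its frequency for the tag-only sample.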

A further assay concerns the target ETV5 (Homo sapiens, UniProt P41161 1-510). As to conditions: protein: recombinant; tags: N-terminal GST; dsDNA, one strand shown. The method, boiled down: as §1
The target of the next assay is HSF1 (Homo sapiens, UniProt Q00613 1-529). As to conditions: protein: recombinant; tags: N-terminal GST; chain copies: 3; dsDNA, one strand shown. The method, boiled down:
as §1

The next assay concerns the target T2, SPIC (Homo sapiens, UniProt Q8N5J4 1-248).
T2 sequence: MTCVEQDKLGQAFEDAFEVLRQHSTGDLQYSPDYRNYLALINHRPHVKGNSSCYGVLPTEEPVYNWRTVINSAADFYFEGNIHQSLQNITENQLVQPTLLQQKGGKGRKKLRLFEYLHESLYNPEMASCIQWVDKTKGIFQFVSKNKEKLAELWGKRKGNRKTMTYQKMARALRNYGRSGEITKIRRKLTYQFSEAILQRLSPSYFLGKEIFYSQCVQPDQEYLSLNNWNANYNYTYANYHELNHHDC
As to conditions: protein: recombinant; tags: N-terminal GST; dsDNA, one strand shown. The method, boiled down: as §1

A further assay deals with ELF4 (Homo sapiens, UniProt Q99607 1-663). As to conditions: protein: recombinant; tags: N-terminal GST; dsDNA, one strand shown. In a few lines: as §1
ELF4, sequence (Q99607 whole entry): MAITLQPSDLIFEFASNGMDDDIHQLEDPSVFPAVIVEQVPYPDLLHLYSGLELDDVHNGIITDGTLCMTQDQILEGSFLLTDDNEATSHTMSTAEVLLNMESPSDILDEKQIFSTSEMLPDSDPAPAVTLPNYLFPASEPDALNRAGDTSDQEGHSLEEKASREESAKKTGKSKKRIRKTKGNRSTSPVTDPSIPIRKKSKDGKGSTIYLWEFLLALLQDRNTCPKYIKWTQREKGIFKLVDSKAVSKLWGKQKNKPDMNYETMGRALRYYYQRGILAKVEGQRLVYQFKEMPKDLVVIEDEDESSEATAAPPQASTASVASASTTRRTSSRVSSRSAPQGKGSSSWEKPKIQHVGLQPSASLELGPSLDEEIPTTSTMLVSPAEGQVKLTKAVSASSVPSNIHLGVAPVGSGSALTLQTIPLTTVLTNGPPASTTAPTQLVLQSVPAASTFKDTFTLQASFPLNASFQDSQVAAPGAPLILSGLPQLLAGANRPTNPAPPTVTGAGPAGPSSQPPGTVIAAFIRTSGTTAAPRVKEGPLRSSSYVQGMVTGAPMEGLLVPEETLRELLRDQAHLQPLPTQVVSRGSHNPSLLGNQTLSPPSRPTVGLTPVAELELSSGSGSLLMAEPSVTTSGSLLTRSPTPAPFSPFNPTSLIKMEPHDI
In the next assay the target is T3, ELK4 (Homo sapiens, UniProt P28324-2 1-405).
T3 sequence: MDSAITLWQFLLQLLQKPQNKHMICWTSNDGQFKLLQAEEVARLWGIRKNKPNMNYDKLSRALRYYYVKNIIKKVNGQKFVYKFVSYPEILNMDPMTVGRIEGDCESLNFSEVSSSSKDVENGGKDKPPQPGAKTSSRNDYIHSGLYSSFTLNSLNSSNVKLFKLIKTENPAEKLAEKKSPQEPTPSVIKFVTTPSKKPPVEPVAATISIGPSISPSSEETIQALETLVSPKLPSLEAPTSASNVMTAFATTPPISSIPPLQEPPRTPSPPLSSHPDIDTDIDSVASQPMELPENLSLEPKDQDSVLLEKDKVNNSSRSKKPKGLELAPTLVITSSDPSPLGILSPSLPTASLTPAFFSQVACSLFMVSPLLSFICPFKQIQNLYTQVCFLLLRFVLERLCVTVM
As to conditions: protein: recombinant; tags: N-terminal GST; dsDNA, one strand shown. The method, boiled down:
as §1

The next assay concerns the target T4, ETV2 (Homo sapiens, UniProt O00321 1-342).
T4 sequence: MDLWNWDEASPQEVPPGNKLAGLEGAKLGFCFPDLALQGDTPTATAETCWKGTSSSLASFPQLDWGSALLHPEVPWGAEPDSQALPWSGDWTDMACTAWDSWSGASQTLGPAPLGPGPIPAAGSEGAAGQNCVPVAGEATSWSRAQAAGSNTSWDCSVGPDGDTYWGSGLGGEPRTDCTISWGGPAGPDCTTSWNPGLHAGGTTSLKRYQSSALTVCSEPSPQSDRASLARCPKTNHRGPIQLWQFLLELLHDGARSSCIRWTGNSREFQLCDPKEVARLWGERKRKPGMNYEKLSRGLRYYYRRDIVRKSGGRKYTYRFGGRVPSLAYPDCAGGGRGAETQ
As to conditions: protein: recombinant; tags: N-terminal GST; dsDNA, one strand shown. The method, boiled down:
as §1

The next assay deals with T5, ELF3 (Homo sapiens, UniProt P78545 1-371).
T5 sequence: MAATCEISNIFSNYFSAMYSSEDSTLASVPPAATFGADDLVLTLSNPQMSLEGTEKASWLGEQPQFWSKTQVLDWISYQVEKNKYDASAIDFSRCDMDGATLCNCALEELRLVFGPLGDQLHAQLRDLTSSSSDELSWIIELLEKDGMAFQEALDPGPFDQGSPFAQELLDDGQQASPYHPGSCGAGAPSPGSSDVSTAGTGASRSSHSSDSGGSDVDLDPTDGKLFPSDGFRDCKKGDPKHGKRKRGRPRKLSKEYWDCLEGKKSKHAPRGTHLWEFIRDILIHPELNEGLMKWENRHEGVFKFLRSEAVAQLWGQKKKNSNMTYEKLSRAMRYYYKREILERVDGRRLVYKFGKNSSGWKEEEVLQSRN
As to conditions: protein: recombinant; tags: N-terminal GST; dsDNA, one strand shown. The method, boiled down: as §1

The target in the next assay is CRX (Homo sapiens, UniProt O43186 1-299). As to conditions: protein: recombinant; tags: N-terminal GST; dsDNA, one strand shown. In a few lines:
as §1

The next assay deals with ETV1 (Homo sapiens, UniProt P50549 1-477). As to conditions: protein: recombinant; tags: N-terminal GST; dsDNA, one strand shown. In a few lines: as §1
ETV1, sequence (P50549 whole entry): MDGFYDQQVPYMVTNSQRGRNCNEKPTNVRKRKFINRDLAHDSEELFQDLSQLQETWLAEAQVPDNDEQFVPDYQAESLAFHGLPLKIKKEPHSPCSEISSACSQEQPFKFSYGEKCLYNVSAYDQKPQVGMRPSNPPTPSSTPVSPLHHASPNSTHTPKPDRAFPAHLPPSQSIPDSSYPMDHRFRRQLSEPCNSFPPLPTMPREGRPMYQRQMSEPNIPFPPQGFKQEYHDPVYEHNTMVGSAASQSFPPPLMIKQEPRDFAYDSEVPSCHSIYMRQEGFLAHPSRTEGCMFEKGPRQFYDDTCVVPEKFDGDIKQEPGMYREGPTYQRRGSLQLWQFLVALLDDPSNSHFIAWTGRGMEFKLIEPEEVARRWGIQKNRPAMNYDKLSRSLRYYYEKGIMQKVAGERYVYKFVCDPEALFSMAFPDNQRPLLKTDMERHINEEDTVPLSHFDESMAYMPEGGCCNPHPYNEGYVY
In the next assay the target is T6, ERF (Homo sapiens, UniProt P50548 1-548).
T6 sequence: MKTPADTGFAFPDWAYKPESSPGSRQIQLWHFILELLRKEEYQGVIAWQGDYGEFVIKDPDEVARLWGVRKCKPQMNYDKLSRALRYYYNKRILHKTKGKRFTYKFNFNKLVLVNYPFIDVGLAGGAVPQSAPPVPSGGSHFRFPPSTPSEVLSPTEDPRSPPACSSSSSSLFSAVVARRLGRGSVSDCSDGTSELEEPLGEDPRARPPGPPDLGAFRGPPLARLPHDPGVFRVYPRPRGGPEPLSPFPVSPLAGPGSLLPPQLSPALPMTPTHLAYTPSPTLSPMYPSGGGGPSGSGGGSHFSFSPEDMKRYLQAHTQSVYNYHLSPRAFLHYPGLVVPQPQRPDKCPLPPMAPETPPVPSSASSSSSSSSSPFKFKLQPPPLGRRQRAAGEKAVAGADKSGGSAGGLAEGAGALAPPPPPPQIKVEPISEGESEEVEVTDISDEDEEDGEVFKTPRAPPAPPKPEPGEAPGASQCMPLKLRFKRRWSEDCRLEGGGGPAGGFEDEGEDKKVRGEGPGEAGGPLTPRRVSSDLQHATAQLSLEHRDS
As to conditions: protein: recombinant; tags: N-terminal GST; dsDNA, one strand shown. The method, boiled down:
as §1

The target in the next assay is T7, ETV3L (Homo sapiens, UniProt Q6ZN32 1-361).
T7 sequence: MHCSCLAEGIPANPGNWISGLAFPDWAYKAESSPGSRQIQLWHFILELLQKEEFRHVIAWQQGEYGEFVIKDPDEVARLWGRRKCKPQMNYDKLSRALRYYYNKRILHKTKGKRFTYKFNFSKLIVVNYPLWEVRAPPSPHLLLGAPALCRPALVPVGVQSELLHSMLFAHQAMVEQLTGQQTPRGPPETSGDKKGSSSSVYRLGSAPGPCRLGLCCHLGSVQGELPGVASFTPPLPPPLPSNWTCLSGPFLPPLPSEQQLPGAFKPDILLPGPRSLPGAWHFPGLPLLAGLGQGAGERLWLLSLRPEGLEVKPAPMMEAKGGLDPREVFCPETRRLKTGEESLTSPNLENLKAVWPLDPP
As to conditions: protein: recombinant; tags: N-terminal GST; dsDNA, one strand shown. The method, boiled down:
as §1

Another assay has as its target T8, ETS2 (Homo sapiens, UniProt P15036 1-469).
T8 sequence: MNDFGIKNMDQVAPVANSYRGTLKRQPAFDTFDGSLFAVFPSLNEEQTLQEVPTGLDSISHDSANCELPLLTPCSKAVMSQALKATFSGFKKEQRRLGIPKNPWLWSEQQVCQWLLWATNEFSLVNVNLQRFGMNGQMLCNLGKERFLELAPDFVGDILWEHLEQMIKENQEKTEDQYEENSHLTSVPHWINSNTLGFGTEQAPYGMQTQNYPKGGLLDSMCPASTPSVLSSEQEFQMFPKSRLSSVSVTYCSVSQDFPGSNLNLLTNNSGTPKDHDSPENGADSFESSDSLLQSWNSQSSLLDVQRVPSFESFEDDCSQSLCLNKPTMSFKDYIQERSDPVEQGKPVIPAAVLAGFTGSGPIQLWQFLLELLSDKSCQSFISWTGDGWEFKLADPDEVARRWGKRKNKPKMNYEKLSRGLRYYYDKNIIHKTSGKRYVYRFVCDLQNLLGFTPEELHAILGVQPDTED
As to conditions: protein: recombinant; tags: N-terminal GST; dsDNA, one strand shown. In a few lines:
as §1

The next assay has as its target T9, SPDEF (Homo sapiens, UniProt O95238 1-335).
T9 sequence: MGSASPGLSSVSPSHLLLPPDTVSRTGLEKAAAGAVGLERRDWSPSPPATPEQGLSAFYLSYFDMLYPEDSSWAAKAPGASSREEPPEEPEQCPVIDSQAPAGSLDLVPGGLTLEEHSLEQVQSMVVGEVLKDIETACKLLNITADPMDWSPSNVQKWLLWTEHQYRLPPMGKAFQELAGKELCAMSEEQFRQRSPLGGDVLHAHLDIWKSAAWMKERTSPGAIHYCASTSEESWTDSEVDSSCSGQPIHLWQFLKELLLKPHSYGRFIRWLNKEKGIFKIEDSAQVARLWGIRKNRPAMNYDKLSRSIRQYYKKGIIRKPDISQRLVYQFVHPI
As to conditions: protein: recombinant; tags: N-terminal GST; dsDNA, one strand shown. The method, boiled down: as §1

A further assay has as its target T10, ETV7 (Homo sapiens, UniProt Q9Y603 1-341).
T10 sequence: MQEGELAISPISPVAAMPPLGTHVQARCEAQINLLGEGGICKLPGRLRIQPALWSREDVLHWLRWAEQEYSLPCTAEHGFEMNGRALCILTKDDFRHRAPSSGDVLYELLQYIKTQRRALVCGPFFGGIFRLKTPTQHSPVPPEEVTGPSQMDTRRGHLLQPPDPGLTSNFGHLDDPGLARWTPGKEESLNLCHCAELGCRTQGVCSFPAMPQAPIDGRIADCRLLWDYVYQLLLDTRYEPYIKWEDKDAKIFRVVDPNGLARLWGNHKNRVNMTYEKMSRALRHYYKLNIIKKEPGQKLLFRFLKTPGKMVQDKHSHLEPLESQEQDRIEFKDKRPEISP
As to conditions: protein: recombinant; tags: N-terminal GST; dsDNA, one strand shown. The method, boiled down: as §1

Another assay has as its target T11, ELF5 (Homo sapiens, UniProt Q9UKW6-2 1-255).
T11 sequence: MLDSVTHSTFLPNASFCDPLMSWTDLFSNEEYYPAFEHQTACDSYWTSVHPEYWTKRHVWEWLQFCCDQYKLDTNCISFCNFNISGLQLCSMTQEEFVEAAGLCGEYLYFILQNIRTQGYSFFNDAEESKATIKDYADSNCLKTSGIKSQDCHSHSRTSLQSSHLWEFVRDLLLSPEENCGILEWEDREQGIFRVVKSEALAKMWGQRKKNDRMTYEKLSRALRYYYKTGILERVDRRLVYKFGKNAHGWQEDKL
As to conditions: protein: recombinant; tags: N-terminal GST; dsDNA, one strand shown. The method, boiled down: as §1

The next assay deals with T12, ETV3 (Homo sapiens, UniProt P41162-2 1-143).
T12 sequence: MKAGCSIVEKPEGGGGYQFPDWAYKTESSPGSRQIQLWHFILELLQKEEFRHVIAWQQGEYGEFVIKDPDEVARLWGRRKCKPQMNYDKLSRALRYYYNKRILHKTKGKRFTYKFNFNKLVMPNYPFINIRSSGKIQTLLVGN
As to conditions: protein: recombinant; tags: N-terminal GST; dsDNA, one strand shown. The method, boiled down: as §1

The next assay concerns the target ETV6 (Homo sapiens, UniProt P41212 1-452). As to conditions: protein: recombinant; tags: N-terminal GST; dsDNA, one strand shown. In a few lines:
as §1

CRX, sequence (O43186 whole entry): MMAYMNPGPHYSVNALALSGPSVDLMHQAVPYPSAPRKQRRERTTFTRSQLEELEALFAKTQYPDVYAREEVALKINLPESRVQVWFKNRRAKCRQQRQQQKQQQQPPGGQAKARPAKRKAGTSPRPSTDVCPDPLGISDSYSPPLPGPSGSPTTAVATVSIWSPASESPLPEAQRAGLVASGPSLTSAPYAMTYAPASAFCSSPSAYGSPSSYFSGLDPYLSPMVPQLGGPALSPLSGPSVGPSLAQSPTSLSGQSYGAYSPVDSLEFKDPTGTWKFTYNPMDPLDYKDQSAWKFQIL
HSF1, sequence (Q00613 whole entry): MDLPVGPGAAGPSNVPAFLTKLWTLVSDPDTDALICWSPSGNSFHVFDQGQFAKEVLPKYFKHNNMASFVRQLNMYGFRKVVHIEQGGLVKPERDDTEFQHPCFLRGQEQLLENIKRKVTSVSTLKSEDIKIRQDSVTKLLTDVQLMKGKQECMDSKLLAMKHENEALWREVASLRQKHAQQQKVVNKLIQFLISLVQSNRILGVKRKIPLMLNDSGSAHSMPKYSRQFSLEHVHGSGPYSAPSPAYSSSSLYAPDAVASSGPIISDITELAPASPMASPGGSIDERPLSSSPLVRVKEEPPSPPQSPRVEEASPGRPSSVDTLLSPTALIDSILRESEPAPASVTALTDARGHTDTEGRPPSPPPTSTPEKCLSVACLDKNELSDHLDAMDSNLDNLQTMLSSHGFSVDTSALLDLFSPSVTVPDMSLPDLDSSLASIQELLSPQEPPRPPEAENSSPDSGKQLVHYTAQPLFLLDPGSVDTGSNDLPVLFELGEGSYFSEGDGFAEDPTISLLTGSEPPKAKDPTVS
ETV5, sequence (P41161 whole entry): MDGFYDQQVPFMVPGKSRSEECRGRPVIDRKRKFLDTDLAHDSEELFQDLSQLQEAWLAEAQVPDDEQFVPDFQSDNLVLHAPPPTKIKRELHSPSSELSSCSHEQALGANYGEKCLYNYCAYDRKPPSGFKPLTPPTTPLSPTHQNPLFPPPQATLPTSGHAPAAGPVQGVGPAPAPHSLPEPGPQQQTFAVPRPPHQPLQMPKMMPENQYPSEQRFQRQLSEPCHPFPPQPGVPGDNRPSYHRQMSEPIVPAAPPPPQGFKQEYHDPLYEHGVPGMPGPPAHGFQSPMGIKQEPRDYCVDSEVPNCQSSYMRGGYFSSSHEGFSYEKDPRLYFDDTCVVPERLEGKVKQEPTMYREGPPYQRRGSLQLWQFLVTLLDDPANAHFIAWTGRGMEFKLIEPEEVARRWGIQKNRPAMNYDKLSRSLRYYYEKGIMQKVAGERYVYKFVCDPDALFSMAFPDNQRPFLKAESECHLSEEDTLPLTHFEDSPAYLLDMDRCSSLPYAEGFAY
ETV6, sequence (P41212 whole entry): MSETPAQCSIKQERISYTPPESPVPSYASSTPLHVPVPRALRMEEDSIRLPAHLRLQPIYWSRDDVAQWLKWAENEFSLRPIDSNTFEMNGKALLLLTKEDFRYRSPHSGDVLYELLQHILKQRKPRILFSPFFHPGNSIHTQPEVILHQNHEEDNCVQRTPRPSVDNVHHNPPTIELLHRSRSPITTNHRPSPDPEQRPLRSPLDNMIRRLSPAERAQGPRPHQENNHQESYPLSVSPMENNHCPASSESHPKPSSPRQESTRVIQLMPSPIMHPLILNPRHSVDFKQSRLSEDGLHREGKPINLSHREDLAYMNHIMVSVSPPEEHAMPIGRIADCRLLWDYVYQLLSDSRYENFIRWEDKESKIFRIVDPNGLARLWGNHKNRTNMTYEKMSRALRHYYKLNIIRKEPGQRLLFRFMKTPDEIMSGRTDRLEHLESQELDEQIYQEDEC

As to AATAGT, the binding signal was 1.19 fold enrichment (6-mer frequency, TF over GST control) in the assay with FEV; 1.27 fold enrichment (6-mer frequency, TF over GST control) with ETV5; 1.21 fold enrichment (6-mer frequency, TF over GST control) with HSF1; 1.28 fold enrichment (6-mer frequency, TF over GST control) in the assay with SPIC; 1.18 fold enrichment (6-mer frequency, TF over GST control) in the assay with ELF4; 1.46 fold enrichment (6-mer frequency, TF over GST control) in the assay with ELK4. Besides, the binding signal with ETV2 was 1.17 fold enrichment (6-mer frequency, TF over GST control); in the assay with ELF3 it was 1.26 fold enrichment (6-mer frequency, TF over GST control); with CRX, 1.19 fold enrichment (6-mer frequency, TF over GST control); with ETV1 it was 1.17 fold enrichment (6-mer frequency, TF over GST control); in the assay with ERF, 1.21 fold enrichment (6-mer frequency, TF over GST control); with ETV3L, 1.25 fold enrichment (6-mer frequency, TF over GST control). For the same sequence, the binding signal with ETS2 is 1.13 fold enrichment (6-mer frequency, TF over GST control); with SPDEF, 1.06 fold enrichment (6-mer frequency, TF over GST control); with ETV7, 1.18 fold enrichment (6-mer frequency, TF over GST control); in the assay with ELF5, 1.18 fold enrichment (6-mer frequency, TF over GST control); with ETV3, 1.3 fold enrichment (6-mer frequency, TF over GST control); with ETV6, 1.34 fold enrichment (6-mer frequency, TF over GST control).
